The text below walks through data of PubChem BioAssay.

Active and inactive are the calls of the source.

Experiment [1] is described as follows: binders of probe aFSTL3 on microarray, primary screen, stem cell growth factor project, biochemical, small-molecule microarray, fluorescence 635/667 (AID 1064).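 Further: measures binding of the biotinylated anti-FSTL3 antibody to printed compounds.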 To be noted: higher = more signal.
Experiment [2] is described as follows: binders from COS7 lysate, DM2A8 probe, primary screen, torsin A project, cell lysate, small-molecule microarray, fluorescence 635/667 (AID 1065). As to conditions: higher = more signal, COS7 lysate expressing mutant human TOR1A.
Experiment [3] in a line: binders of probe aFGF2 on microarray, primary screen, stem cell growth factor project, biochemical, small-molecule microarray, fluorescence 635/667 (AID 1067).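 Further: measures binding of biotinylated aFGF2 protein to printed compounds on slides; z-score merges feature fluorescence and signal-to-noise across triplicate slides.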 As to conditions: higher = more signal.
Experiment [4] is described as follows: binders of probe aFGF10 on microarray, primary screen, stem cell growth factor project, biochemical, small-molecule microarray, fluorescence 635/667 (AID 1071).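 Further: score merges 667 nm spot intensity and signal to noise from triplicate slides.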 As to conditions: higher = more signal.
For experiment [5], the target named is Neurogenic locus notch homolog protein 2 (Homo sapiens) (UniProt Q04721). The experiment is described as follows: Notch2 binders on small-molecule microarrays, primary screen, biochemical, small-molecule microarray, 635 nm fluorescence, stem cell growth factors (AID 1073). As to conditions: Notch2 binding, higher = more signal.
Experiment [6] has as its target Pro-neuregulin-1, membrane-bound isoform (Homo sapiens) (UniProt Q02297). Nature of the experiment: NRG1 binders on small-molecule microarrays, primary screen, psychiatric disease protein project, biochemical, small-molecule microarray, fluorescence 635/667 (AID 1075).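 Further: score combines 667 nm spot fluorescence with signal to noise.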 As to conditions: NRG1 binding, 635 nm fluorescence, higher = more signal.
Experiment [7] concerns Neuregulin-1 EGF-like domain. The experiment is described as follows: binders of neuregulin-1 EGF-like domain, primary screen, biochemical, small-molecule microarray, 635 nm fluorescence (AID 1081).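 Further: binding of the protein to compounds printed on small-molecule microarray slides.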 To be noted: small-molecule microarray binding, higher = more signal.
Experiment [8] is described as follows: FRG1 promoter luciferase signal modulators, primary screen, FRG1 inhibition for FSHD, cell-based, C2C12 myotubes, firefly/Renilla luciferase, luminescence (AID 1084). As to conditions: higher = more signal, called active from +8 up or from −8 down.
A short description of experiment [9]: binders of probe aFST on microarray, primary screen, stem cell growth factor project, biochemical, small-molecule microarray, fluorescence 635/667 (AID 1086).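 Further: score merges 667 nm fluorescence with signal-to-noise of each printed compound spot.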 As to conditions: higher = more signal.
Experiment [10] in a line: binders of probe aHhip on microarray, primary screen, stem cell growth factor project, biochemical, small-molecule microarray, fluorescence 635/667 (AID 1087).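 Further: score merges spot fluorescence at 667nm with spot signal to noise ratio.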 As to conditions: higher = more signal.
The test system of experiment [11] is PRMT1 (protein arginine N-methyltransferase 1). The experiment is described as follows: PRMT1 binders on small-molecule microarrays, primary screen, biochemical, small-molecule microarray, 635 nm fluorescence (AID 1088).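 Further: binding of Prmt1 protein to compounds spotted on small-molecule microarray slides.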 To be noted: small-molecule microarray binding, higher = more signal.
Experiment [12] can be described thus: yeast growth modulation, basal conditions, primary screen, YJM789 clinical isolate, OD600, 24 h (AID 1089).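 Further: growth of clinical yeast isolate S. cerevisiae YJM 789 seeded 1000 cells per well; test concentration not given here.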 To be noted: S. cerevisiae YJM789 growth, higher = more signal, called active from +8 up or from −8 down.
Experiment [13] is described as follows: fission yeast growth modulation, primary screen, strain 972, OD600, 24 h, no modulator (AID 1090).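 Further: basal condition with compound alone and no growth modifier present; test concentration not given here.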 As to conditions: S. pombe 972 growth, higher = more signal, called active from +8 up or from −8 down.
Experiment [14] can be described thus: S. cerevisiae growth modulation with rapamycin, primary screen, strain BY4716, OD600, 96 h (AID 1091). Further: test concentration not given here. To be noted: higher = more signal, called active from +8 up or from −8 down.
For experiment [15], the target named is Torsin-1A-interacting protein 2 (Homo sapiens) (UniProt Q8NFQ8). Nature of the experiment: LULL1 binders on small-molecule microarray, primary screen, cell lysate, human LULL1 lysate, 635/667 nm fluorescence (AID 1092).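 Further: score merges per-feature 667 nm fluorescence with signal-to-noise.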 To be noted: hLULL1 lysate binding, 635 nm fluorescence, higher = more signal.
The nature of experiment [16]: E. coli growth modulation, two-sided OD650, primary screen, E. coli filamentation project, strain DRC41, 24 h (AID 1093).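 Further: MC1000 strain lacking acrAB efflux and sulA so SOS filamentation is blocked; test concentration not given here.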 As to conditions: OD650, 24 h, higher = more signal, called active from +8 up or from −8 down.
The nature of experiment [17]: small-molecule microarray binders of probe aLefty2, primary screen, biochemical, biotinylated probe, 635/667 nm fluorescence (AID 1094).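 Further: score merges spot fluorescence near 667 nm with spot signal-to-noise ratio.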 To be noted: higher = more signal.
Experiment [18] concerns Noggin (protein binding on small-molecule microarray). The experiment is described as follows: Noggin binders on small-molecule microarray, primary screen, biochemical, 635/667 nm fluorescence (AID 1095).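 Further: score merges 667 nm feature fluorescence with signal to noise over triplicate slides.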 To be noted: 635 nm fluorescence, higher = more signal.
Experiment [19] has as its target Neurogenic locus notch homolog protein 3 (Homo sapiens) (UniProt Q9UM47). Nature of the experiment: NOTCH3 binders on small-molecule microarray, primary screen, biochemical, 635/667 nm fluorescence (AID 1096). As to conditions: NOTCH3 binding, 635 nm fluorescence, higher = more signal.
Experiment [20] is described as follows: small-molecule microarray binders of probe aEGFR, primary screen, biochemical, biotinylated probe, 635/667 nm fluorescence (AID 1097).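 Further: probe is a biotinylated anti-EGFR antibody binding compounds printed on slides; score combines fluorescence near 667 nm and signal to noise of each spot.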 As to conditions: higher = more signal.

Pro-neuregulin-1, membrane-bound isoform (Homo sapiens), sequence (Q02297 whole entry, looked up, the tested form may be a part, canonical isoform): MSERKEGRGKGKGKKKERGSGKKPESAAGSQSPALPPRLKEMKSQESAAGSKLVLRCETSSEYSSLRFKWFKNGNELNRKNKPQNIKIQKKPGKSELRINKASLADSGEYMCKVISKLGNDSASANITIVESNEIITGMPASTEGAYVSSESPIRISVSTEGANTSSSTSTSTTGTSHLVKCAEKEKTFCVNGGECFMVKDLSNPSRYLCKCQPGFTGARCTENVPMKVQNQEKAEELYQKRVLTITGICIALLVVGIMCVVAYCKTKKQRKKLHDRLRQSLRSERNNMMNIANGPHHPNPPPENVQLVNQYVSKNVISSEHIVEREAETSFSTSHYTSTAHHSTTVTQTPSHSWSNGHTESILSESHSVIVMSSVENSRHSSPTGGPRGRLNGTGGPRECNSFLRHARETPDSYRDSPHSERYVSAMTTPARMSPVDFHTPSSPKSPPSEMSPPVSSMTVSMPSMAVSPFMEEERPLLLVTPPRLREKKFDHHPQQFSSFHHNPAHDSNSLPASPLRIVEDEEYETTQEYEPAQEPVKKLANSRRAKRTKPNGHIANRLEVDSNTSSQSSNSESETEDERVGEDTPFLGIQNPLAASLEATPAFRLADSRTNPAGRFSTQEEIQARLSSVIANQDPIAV
Neurogenic locus notch homolog protein 2 (Homo sapiens), sequence (Q04721 whole entry, looked up, canonical isoform): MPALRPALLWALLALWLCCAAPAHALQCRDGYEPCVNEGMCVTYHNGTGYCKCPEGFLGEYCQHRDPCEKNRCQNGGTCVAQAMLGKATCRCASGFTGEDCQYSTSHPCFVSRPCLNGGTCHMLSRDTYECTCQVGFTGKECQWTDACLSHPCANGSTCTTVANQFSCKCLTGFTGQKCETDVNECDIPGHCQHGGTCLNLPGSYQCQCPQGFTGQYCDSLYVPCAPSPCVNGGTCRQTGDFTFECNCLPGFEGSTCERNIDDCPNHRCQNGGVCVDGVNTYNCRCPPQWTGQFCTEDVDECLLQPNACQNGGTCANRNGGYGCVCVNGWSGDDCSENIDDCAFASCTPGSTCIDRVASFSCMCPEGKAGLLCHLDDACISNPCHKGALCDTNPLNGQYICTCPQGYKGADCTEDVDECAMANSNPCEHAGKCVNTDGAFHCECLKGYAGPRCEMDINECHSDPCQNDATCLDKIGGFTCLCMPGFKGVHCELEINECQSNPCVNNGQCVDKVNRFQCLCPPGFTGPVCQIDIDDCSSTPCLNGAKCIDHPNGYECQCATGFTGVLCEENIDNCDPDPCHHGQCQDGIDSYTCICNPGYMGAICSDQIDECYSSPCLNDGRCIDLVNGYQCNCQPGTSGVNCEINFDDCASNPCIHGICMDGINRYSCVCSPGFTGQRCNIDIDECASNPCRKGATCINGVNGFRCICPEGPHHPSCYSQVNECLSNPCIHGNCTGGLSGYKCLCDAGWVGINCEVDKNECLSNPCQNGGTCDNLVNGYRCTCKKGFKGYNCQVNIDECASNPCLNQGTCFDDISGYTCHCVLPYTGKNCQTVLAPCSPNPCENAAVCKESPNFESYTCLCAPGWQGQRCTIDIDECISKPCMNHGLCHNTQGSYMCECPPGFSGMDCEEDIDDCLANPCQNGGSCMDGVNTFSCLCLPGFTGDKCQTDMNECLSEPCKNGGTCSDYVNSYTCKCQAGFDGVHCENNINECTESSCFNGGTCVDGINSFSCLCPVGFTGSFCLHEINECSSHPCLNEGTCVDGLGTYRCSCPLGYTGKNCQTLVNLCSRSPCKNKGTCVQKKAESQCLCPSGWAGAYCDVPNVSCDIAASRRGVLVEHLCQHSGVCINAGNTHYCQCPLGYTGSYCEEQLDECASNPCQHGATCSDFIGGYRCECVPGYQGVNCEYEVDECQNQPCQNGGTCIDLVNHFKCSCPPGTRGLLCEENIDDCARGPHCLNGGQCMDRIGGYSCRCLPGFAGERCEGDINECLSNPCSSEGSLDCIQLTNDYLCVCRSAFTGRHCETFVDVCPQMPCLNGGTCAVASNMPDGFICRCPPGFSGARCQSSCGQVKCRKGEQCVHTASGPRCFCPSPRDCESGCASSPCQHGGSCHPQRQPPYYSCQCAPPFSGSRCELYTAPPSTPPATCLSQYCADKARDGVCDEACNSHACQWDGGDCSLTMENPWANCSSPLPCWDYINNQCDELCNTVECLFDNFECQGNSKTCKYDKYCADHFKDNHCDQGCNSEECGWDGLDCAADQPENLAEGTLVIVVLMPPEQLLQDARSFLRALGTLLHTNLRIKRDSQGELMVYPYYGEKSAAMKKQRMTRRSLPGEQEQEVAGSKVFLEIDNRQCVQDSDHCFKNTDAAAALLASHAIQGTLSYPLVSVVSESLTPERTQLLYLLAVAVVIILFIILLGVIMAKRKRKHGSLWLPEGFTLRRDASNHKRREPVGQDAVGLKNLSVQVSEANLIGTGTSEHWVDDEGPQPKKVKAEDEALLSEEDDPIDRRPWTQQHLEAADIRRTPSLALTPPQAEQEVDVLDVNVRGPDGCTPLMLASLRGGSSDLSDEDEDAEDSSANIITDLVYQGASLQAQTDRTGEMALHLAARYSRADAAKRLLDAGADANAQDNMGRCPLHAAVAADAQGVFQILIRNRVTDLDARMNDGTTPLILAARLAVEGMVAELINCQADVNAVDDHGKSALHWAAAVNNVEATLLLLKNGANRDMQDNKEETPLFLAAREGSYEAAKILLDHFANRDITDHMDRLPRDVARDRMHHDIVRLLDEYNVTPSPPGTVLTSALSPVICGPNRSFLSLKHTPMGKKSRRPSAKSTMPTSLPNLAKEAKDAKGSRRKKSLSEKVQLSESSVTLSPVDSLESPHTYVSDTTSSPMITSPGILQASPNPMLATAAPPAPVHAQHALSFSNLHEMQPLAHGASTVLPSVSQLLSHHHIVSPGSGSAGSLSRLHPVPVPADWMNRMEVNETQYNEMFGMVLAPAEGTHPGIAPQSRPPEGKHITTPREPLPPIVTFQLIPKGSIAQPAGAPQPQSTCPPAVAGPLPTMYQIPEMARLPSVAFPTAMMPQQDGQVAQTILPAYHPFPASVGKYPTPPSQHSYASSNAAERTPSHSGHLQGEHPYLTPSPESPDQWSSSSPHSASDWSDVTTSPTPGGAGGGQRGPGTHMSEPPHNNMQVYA
Torsin-1A-interacting protein 2 (Homo sapiens), sequence (Q8NFQ8 whole entry, looked up): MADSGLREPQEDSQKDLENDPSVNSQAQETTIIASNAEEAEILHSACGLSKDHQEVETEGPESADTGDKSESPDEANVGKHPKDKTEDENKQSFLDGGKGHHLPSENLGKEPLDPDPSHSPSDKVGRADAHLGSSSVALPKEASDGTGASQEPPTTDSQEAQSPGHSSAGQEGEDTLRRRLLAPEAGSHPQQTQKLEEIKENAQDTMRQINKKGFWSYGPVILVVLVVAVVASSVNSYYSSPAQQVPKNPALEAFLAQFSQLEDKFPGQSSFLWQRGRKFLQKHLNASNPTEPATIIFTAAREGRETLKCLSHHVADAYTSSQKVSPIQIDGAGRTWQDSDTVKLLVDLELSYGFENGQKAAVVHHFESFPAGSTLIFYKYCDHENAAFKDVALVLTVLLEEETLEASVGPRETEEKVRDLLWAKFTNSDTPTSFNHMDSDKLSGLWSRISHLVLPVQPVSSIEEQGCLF

Consider `O=C(N1CCOCC1)[C@@]1(Cc2ccccc2)COC(c2ccc(OCCCO)cc2)=N1`, for which the composite z-score stood at 1.06 in [1]; 0.615 in experiment [2]; 0.0094 in [3]; 0.64 in experiment [4]; 0.763 in [5]; 1.49 in experiment [6]. Further, the composite z-score in [7] amounted to 1.06; in experiment [9], 0.48; in [10], 0.264; in experiment [11] it was 0.88; in experiment [15], 2.95; in experiment [17], 0.588. The values for the composite z-score in experiment [18], in experiment [19] and in experiment [20] were -0.622, 0.116 and 0.518, respectively. Moreover, the z-score in [8] was -1.28 (inactive); in experiment [12], -0.731 (inactive); in experiment [13], -5.55 (inactive); in experiment [14], -1.39 (inactive); in experiment [16], 2.88 (inactive).

On to `NCCCCCCNC(=O)[C@@H]1C[C@@H]2C(=O)N3CCC[C@H]3C(=O)N2[C@@H]1c1cccc(OCCO)c1`, for which the composite z-score in experiment [1] was 1.14; in [2], 0.957; in experiment [3] it was -0.0347; in [4], 0.361; in experiment [5], 0.0828; in experiment [6], 1.58. Also, the composite z-score in experiment [7] is 1.36; in experiment [9], 0.492; in experiment [10], 0.249; in experiment [11] it was 1.06; in experiment [15] it was 1.74; in [17] it was 0.0686. For the same compound, the composite z-score was determined as 1.1 in experiment [18], 0.73 in experiment [19] and 0.0713 in [20]. For the same compound, the z-score in experiment [8] was 1.52 (inactive); in experiment [12] it was -1.18 (inactive); in experiment [13], -0.822 (inactive); in [14], -0.651 (inactive); in experiment [16], 0.974 (inactive).

For `COC(=O)[C@@]1(Cc2ccccc2)[C@H]2c3cc(C(=O)N(C)C)n(CCO)c3C[C@H]2CN1C(=O)c1ccccc1`, the composite z-score in [1] came out at 0.348; in experiment [2], 0.0312; in experiment [3] it was 0.152; in experiment [4], 1.14; in experiment [5], 1.39; in experiment [6], 1.93. The composite z-score was 1.17 in experiment [7]; 0.647 in experiment [9]; -0.418 in [10]; 0.805 in experiment [11]; 4.04 in [15]; 0.381 in [17]. For the same compound, the results for the composite z-score in [18], in [19] and in experiment [20] were -0.779, 1.02 and 0.418, respectively. For the same compound, the z-score in [8] was 1.27 (inactive); in experiment [12], 0.136 (inactive); in [13] it was 0.612 (inactive); in [14], 0.26 (inactive); in [16], -0.508 (inactive).

In the case of `C=CCOC(=O)[C@@H]1[C@H]2C(=O)O[C@H](c3ccccc3)[C@H](c3ccccc3)N2[C@H](c2ccc(OCCOC(=O)[C@H]3C[C@H]4C(=O)N[C@@H](CCCCN(C)C)C(=O)N4[C@H]3c3ccc(O)cc3)cc2)[C@@]12C(=O)Nc1ccc(I)cc12`, the composite z-score in experiment [1] was -0.139; in [2] it was 1.43; in [3], -0.0583; in [4], 0.454; in experiment [5], -0.0871; in experiment [6], 0.655. Further, the composite z-score is 1.33 in experiment [7]; 0.166 in [9]; 0.0373 in [10]; 1.53 in experiment [11]; 2.68 in experiment [15]; -0.0686 in experiment [17]. Moreover, the composite z-score in experiment [18] was 1.93; in experiment [19], 1.1; in [20] it was -0.0487. The z-score in experiment [8] is 0.921 (inactive); in experiment [12], 1.16 (inactive); in [13], -2.52 (inactive); in [14] it was 1.35 (inactive); in experiment [16], -1.27 (inactive).

In the case of `COCCOC(=O)N1C(=O)[C@@]2(c3cc(C#CCC(C(=O)OC)C(=O)OC)ccc31)[C@H](C(N)=O)[C@H]1C(=O)O[C@H](c3ccccc3)[C@H](c3ccccc3)N1[C@@H]2c1ccc(O)cc1`, the composite z-score in experiment [1] was -0.291; in experiment [2], 0.79; in experiment [3] it was 0.015; in [4], 1.2; in experiment [5], 1.57; in experiment [6] it was 1.6. Besides, the composite z-score in experiment [7] worked out at 1.23; in experiment [9], 0.838; in experiment [10] it was 0.0768; in experiment [11] it was 1.54; in experiment [15] it was 2.58; in experiment [17] it was 0.126. The figures for the composite z-score in experiment [18], in [19] and in experiment [20] were 1.12, 1.07 and 0.0254, respectively. Also, the z-score in experiment [8] was 3.78 (inactive); in [12], 2.77 (inactive); in [13] it was 2.65 (inactive); in experiment [14] it was 7.43 (inactive); in [16] it was 0.819 (inactive).
